Laboratory results taken from PubChem BioAssay (NCI).
This is part of a sample that, as a whole, favours compounds with a hit. Of some 83,000 tested, about 20% had one in any assay.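 How to read the values: 0–100, growth inhibition (40 = 60% inhibited); 0, no net growth; -100 to 0, cell death (-40 = 40% of starting cells died; -100 = all dead).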 Unmarked numbers belong to inactive results. Active and inactive are the calls of the source. How the source made its calls: active means growth percent below 10; inactive means the rest.

Tests used:
Experiment in all cases: NCI-60 one-dose screen, 48 h (100 = growth as untreated, 0 = no growth, -100 = all killed)
Details in all cases: 10 µM unless noted
[1] = system: SR leukemia
[2] = system: RPMI-8226 leukemia
[3] = system: OVCAR-8 ovarian
[4] = system: OVCAR-5 ovarian
[5] = system: SK-OV-3 ovarian
[6] = system: IGROV1 ovarian
[7] = system: OVCAR-3 ovarian
[8] = system: HS 578T breast
[9] = system: NCI/ADR-RES ovarian
[10] = system: T-47D breast
[11] = system: BT-549 breast
[12] = system: MDA-MB-435 melanoma
[13] = system: SW-620 colon
[14] = system: MCF7 breast
[15] = system: HCT-116 colon
[16] = system: HCC-2998 colon
[17] = system: KM12 colon
[18] = system: OVCAR-4 ovarian

SMILES	growth [1]	growth [2]	growth [3]	growth [4]	growth [5]	growth [6]	growth [7]	growth [8]	growth [9] [%]	growth [10]	growth [11]	growth [12]	growth [13]	growth [14]	growth [15]	growth [16]	growth [17]	growth [18]
NC(=N\N=C/c1cccc([N+](=O)[O-])c1)/C(N)=N\N=C/c1cccc([N+](=O)[O-])c1	71.3%	70.5%	57.8%	101%	61.1%	96.1%	42.9%	-11.6% (active)	80.5	4.8% (active)	-14.9% (active)	73.2%	38.9%	12.9%	37.4%	102%	54.2%	–
COc1ccc2c(c1)O/C(=C/c1ccc(OCC(=O)c3ccccc3)cc1)C2=O	72.7%	99.7%	111%	88.6%	125%	–	90.1%	350%	93.1	97.4%	119%	87%	131%	118%	94.1%	114%	105%	113%
C=C(C)[C@@H]1CC[C@]2(C(=O)NC3CCCCC3)CC[C@]3(C)[C@H](CC[C@@H]4[C@@]5(C)CCCNC(C)(C)[C@@H]5CC[C@]43C)[C@@H]12	-22.5% (active)	-32.5% (active)	-16.7% (active)	–	95.8%	55.1%	64.8%	78.8%	57.7	-32.8% (active)	85.4%	6.98% (active)	-76.1% (active)	16.5%	-13.8% (active)	-16% (active)	16.7%	44.6%
O=C(Nc1cccc(Cl)c1)c1cc(N=Nc2ccc([N+](=O)[O-])cc2Cl)ccc1O	20.7%	3.54% (active)	15.6%	–	93.1%	22.9%	85%	54%	67.6	53.6%	81%	90.5%	86.1%	32%	52.9%	45.8%	93.7%	59.9%
N=C1C(c2nc(-c3ccc(Br)cc3)cs2)=C(O)CN1Cc1cccnc1	55.1%	70.2%	16.3%	77.1%	40.4%	–	101%	–	70.1	46.3%	39.9%	53.4%	81.5%	77.9%	21.4%	85.9%	61.7%	37.2%
Cc1ccc(NCCN(C)C)c2c(=O)c3ccccc3sc12	17%	-23.4% (active)	16.3%	62%	–	-30.9% (active)	33.8%	46.4%	38.6	22.3%	76.6%	13.2%	8.96% (active)	0.259% (active)	10.2%	-16.2% (active)	23.3%	42.4%
NS(=O)(=O)c1cnccc1Oc1cccc2cccnc12	86%	88.4%	54.1%	82.9%	77.8%	–	113%	88.7%	107	109%	93.3%	108%	106%	93.4%	97%	95.9%	107%	118%
CC1(c2ccccc2)NC(=O)N(NC(=O)CSc2nc(-c3cccs3)nc3ccccc23)C1=O (stereo not given)	67%	72.9%	82.4%	–	124%	88.6%	95.9%	101%	87.9	95.9%	110%	103%	109%	106%	93.6%	98.4%	103%	106%
COC(=O)c1c2c(c(C)[n+]([O-])c1C)C(=O)C(NCc1ccc(F)cc1)=CC2=O	9.28% (active)	26.9%	-5.16% (active)	–	84.1%	17.6%	-21% (active)	82.6%	10	6.75% (active)	52.4%	-72.9% (active)	6.37% (active)	-0.8% (active)	1.27% (active)	25.7%	19.9%	-38.5% (active)
O=c1c2c3c(sc2nc(N/N=C/c2ccc(Br)cc2)n1Cc1ccccc1)CCCC3	33.5%	52%	45.9%	78.3%	81.7%	–	76.8%	64.8%	80	87.5%	93.6%	83.4%	83.8%	58.3%	67.4%	37.3%	81.9%	84.2%
O=C(COc1ccc(/C=C2\Oc3ccccc3C2=O)cc1)Nc1nc2c(s1)CCCC2	-90.7% (active)	-86.3% (active)	6.97% (active)	61.7%	27.3%	–	29.3%	69.2%	78.8	87%	–	24.4%	65.5%	82.5%	75.5%	99.6%	-75% (active)	75.6%
COc1cccc(-c2nn(-c3ccccc3)cc2-c2ccnc(NCCNC(=O)Nc3cccc(C(F)(F)F)c3)c2)c1	-21.2% (active)	32.6%	19.8%	–	44.9%	55.4%	39.2%	-21.3% (active)	27.2	0.52% (active)	26.1%	29.1%	39%	15.3%	–	-47% (active)	2.54% (active)	46.5%
CC1SC(c2ccc(OCc3ccccc3)cc2)N(NC(=O)C(O)(c2ccccc2)c2ccccc2)C1=O (stereo not given)	35.9%	-7.26% (active)	77.8%	80.5%	73.3%	–	31%	–	63.5	25.8%	92.9%	57.7%	69.7%	35.7%	39.6%	79.9%	34.2%	54.7%
CCC(CO)Nc1nc2ccc(Cl)cc2c2ccccc12 (stereo not given)	26.9%	66.6%	75.1%	–	70.7%	58.1%	62.8%	29.5%	62.4	59.5%	70.6%	58%	79.7%	72.7%	71.5%	54.9%	45.7%	71.3%
COc1cc(-c2n/c(=C\c3c(O)[nH]c4ccc(Cl)cc34)cc3c2=Nc2ccccc2-3)cc(OC)c1OC	0.372% (active)	15.5%	3.95% (active)	–	-14.2% (active)	-18.3% (active)	-57.4% (active)	20.9%	15.1	32.7%	101%	16.6%	-29.5% (active)	0.83% (active)	-73.5% (active)	44.6%	2.53% (active)	-41.8% (active)
CCOC(=O)/C=C/c1cc2cc(-c3csc4ccccc34)ccc2[nH]1	0.282% (active)	47.4%	19.6%	101%	132%	–	77.1%	67.2%	30.8	55%	69.6%	-10.4% (active)	46.4%	34.6%	–	33.4%	23.2%	92.3%
c1cc2ccc3cc2cc1CNCCOCCNCc1ccc2ccc(cc2c1)CNCCOCCNC3	10.1%	0.51% (active)	-3.14% (active)	-16.8% (active)	–	-4.09% (active)	-40% (active)	-17.6% (active)	105	-23.8% (active)	99.6%	-90.2% (active)	2.45% (active)	-17.1% (active)	-4.41% (active)	-57.4% (active)	-39% (active)	-40.4% (active)
COc1ccc(/C=c2\nc3n(-c4ccccc4)c4nc5c6c(sc5c(=N)n4n-3c2=O)CCCC6)cc1	61.5%	80.1%	89.3%	104%	–	61.4%	88.2%	85.6%	83.1	71.9%	94.2%	89.5%	104%	71.9%	–	105%	92.5%	82%
